How the values were obtained:
Assay in all cases: PBM binding z-score (relative to random genomic background probes); higher = stronger binding; sequences stand for … in GC…GCGATTGACAGCGTAGAATGAAGG
[1] = system: RARb homodimer (NR concentration 270 nM)
Summary of the method: (§1)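 Probes were double-stranded and carried 34-nt variable regions with direct-repeat seeds, single-nucleotide variants, half-site ablations and random human genomic background sequences, printed on custom Agilent 4×180K protein-binding microarrays. Arrays were incubated 1 h with ligand-free nuclear receptor dimers in PBS pH 7.4, 2% milk, 0.02% Triton X-100, 1 mM DTT, 0.2 mg/mL BSA and 0.4 mg/ml salmon testes DNA. Antibodies against each partner (one per run) detected binding, and scanned fluorescence was regression-normalized. Binding z-scores use the random background probes as reference.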

[2] = system: RARg:RXRa (NR concentration 270 nM, RXRa partner concentration 90 nM)
Summary of the method: as §1

[3] = system: RARg homodimer (NR concentration 270 nM)
Summary of the method: as §1

[4] = system: RXRa DBDmut IVT, anti-RXR (DBD mutation: RXRa K156A/R161A, NR concentration 90 nM)
Summary of the method: as §1

[5] = system: RXRa homodimer (NR concentration 180 nM)
Summary of the method: as §1

[6] = system: THRa:RXRa (NR concentration 90 nM, RXRa partner concentration 90 nM)
Summary of the method: as §1

[7] = system: THRa homodimer (NR concentration 90 nM)
Summary of the method: as §1

[8] = system: VDR homodimer (NR concentration 270 nM)
Summary of the method: as §1

Sequence | PBM binding z-score [1] | PBM binding z-score [2] | PBM binding z-score [3] | PBM binding z-score [4] | PBM binding z-score [5] | PBM binding z-score [6] | PBM binding z-score [7] | PBM binding z-score [8]
CCTAGTTGGTCAAGGTCACACACGCTATAGGTAC | 4.21 | 4.84 | 4.85 | 2.36 | 5 | 4.11 | 4.42 | 4.32
ACTCTTAGTTGACTTAGGGCAACCGATACGACGC | 1.01 | 0.837 | 0.667 | 0.736 | 0.605 | 1.52 | 0.885 | 0.184
CGTCAAAGTTCAGGGTAACGTAACAGAAAGCAGC | 3.13 | 4.04 | 4.74 | 3.74 | 2.91 | 2.14 | 0.495 | 2.51
TCTATTCGTTGAAGGGCAACCGACGAGTCCGTTT | 1.39 | 0.744 | 0.769 | 1.49 | 0.993 | 0.507 | 0.017 | 1.27
ATATGTAGCTTACATCCGGGTCATTCAGGCTATG | 1.78 | 1.48 | 1.02 | 0.735 | 1.9 | 2.87 | 2.3 | 2.18
AGTCAAAGTTCAGGACGAGGTAACGCAAAGCACG | 3.22 | 4.76 | 4.54 | 2.81 | 3.06 | 3.75 | 1.73 | 1.73
CCTTACCGGTCACGAGGTTATAGCACGACGAGCG | 3.08 | 4.01 | 3.68 | 0.188 | 2.62 | 2.37 | 1.43 | 1.34
